Compound activity deposited in PubChem by National Center for Advancing Translational Sciences (NCATS).
HepG2 tox-1: qHTS for Inhibitors of TGF-b: Cytotox Counterscreen. HepG2 CAGA-GFP viability, ATP luminescence, 18 h. Potency, µM (titrated, usually from 46.1 µM), usual class: cytotoxic. hit rate 0.76% among 410,000
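CellTiter-Glo luminescence gave cytotoxicity after 18 hours at 37 degrees C. The cells were HepG2 CAGA-GFP in 1% FBS DMEM, stimulated with 500 pg/mL TGF-beta after compound addition. %Activity was normalised to no-cell wells (complete cell-killing) and DMSO (no toxicity), and curves were fitted and classified.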
RORg inh: qHTS for inhibitors of ROR gamma transcriptional activity; Nuclear receptor ROR-gamma (Mus musculus), P51450; Drosophila S2 Gal4-RORgamma UAS-luciferase reporter, 20 h; Potency, µM (highest dose often 53.6 µM), most hits filed as inhibitors; hit rate 5.4% among 310,000; further: nearly all actives have a fitted effect of over 60% in size
Target sequence (P51450 whole entry, looked up, the tested form may be a part): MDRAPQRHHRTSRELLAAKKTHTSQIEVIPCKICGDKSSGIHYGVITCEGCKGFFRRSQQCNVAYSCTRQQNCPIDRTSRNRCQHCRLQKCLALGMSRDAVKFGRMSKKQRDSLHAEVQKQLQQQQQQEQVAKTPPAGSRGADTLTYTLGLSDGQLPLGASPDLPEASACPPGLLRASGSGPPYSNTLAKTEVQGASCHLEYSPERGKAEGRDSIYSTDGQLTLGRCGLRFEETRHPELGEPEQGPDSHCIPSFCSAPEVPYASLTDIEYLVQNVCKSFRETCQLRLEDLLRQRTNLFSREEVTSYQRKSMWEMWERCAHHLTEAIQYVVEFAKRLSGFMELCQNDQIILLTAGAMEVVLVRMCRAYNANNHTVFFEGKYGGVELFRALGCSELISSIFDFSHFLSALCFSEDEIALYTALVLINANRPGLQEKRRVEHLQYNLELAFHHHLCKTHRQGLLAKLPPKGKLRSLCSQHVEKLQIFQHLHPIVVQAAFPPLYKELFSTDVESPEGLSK
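Stable Schneider cell line, Gal4 DNA-binding domain fused to ROR gamma, UAS-luciferase. Cmpd 1 hr RT → CuSO4 700 uM final → 20 hr RT → luciferase reagent 10 min → luminescence.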
Gal4-VP16 FLuc: VP16 counterscreen qHTS for inhibitors of ROR gamma transcriptional activity | Potency, µM (doses to about 53.6 µM), actives largely listed as inhibitors | hit rate 3.5% among 310,000 | Drosophila S2 Gal4-VP16 UAS-luciferase, luminescence, 20 h;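 further: Gal4-VP16 expression switched on by copper sulfate through the metallothionein promoter; nearly all actives have a fitted effect of over 50% in size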
TGFb inhibitor: qHTS for Inhibitors of TGF-b; HepG2 CAGA-GFP TGF-b/SMAD3 reporter, GFP fluorescence, 18 h; TGF-beta stimulated, 500 pg/mL final; Potency, µM (highest dose often 46.1 µM), most hits filed as inhibitors; hit rate 1.2% among 410,000; further: nearly all actives have a fitted effect of over 65% in size
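Using HEPG2 CAGA-GFP reporter cells at 1000 cells/well, we pinned test compounds, stimulated with recombinant TGF-beta (500 pg/mL final) and measured total well GFP after 18 h.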
ATXN viability: Viability Counterscreen for Primary qHTS for Inhibitors of ATXN expression | hit rate 0.49% among 400,000 | S2 cells (HEK-293 line with an ATXN2-luciferase reporter) viability, CellTiter-Fluor protease fluorescence, 24 h | Potency, µM (highest dose often 56.7 µM), actives largely listed as cytotoxic; further: nearly all actives have a fitted effect of over 40% in size
ATXN2 expr inh: Primary qHTS for Inhibitors of ATXN expression | hit rate 0.72% among 360,000 | HEK-293 ATXN2-luciferase reporter, luminescence, 24 h | Potency, µM (highest dose often 57 µM), most hits filed as inhibitors; further: nearly all actives have a fitted effect of over 55% in size
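ATXN2-luciferase reporter cells (luciferase flanked by upstream and downstream ATXN2 gene portions) were treated 24 h at 37 °C with compounds at up to 57 uM. SteadyGlo luminescence gave expression; GF-AFC fluorescence gave viability.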
TGFb confirm: qHTS for Inhibitors of TGF-b: Confirmation of Cherry Picks | shares compounds with TGFb inhibitor | HepG2 CAGA-GFP TGF-b reporter, GFP fluorescence, 18 h; cells stimulated with TGF-beta, 500 pg/mL | Potency, µM (doses to about 46.1 µM), most hits filed as inhibitors | hit rate 63% among 1,600 | AID 720534, 2013; further: nearly all actives have a fitted effect of over 65% in size
HepG2 tox-2: qHTS for Inhibitors of TGF-b: Cytotox Counterscreen for Cherry Picks. shares compounds with TGFb inhibitor. HepG2 CAGA-GFP viability, ATP luminescence, 18 h; cells stimulated with TGF-beta, 500 pg/mL. Potency, µM (top dose mostly 46.1 µM), actives largely listed as inhibitors. hit rate 27% among 1,600. AID 720535, 2013; further: nearly all actives have a fitted effect of over 70% in size
CCL64 TGFb inh: qHTS for Inhibitors of TGF-b: CCL64 Cells Orthogonal Assay for Cherry Picks. shares compounds with TGFb inhibitor. CCL64 CAGA-GFP reporter, TGF-b stimulated, GFP fluorescence, 18 h. Potency, µM (highest dose often 46.1 µM), hits mostly inhibitors. hit rate 41% among 1,600. AID 720536, 2013; further: nearly all actives have a fitted effect of over 65% in size
COP TGFb inh: qHTS for Inhibitors of TGF-b: Hit Validation in HepG2 Cells using COP promoter; shares compounds with TGFb inhibitor; HepG2 COP-GFP TGF-b reporter, GFP fluorescence, 18 h; cells stimulated by added recombinant TGF-beta; Potency, µM (highest dose often 46.1 µM), usual class: inhibitors; hit rate 3% among 1,600; AID 720537, 2013; further: nearly all actives have a fitted effect of over 70% in size
Hits are given with their value. The list is not random: actives were taken first. Their share in the collection is about 6.3%. The call rests on the fitted dose curve; in most records, active means well fitted curve in the direction sought with a large enough effect; inconclusive means small, poorly fitted or top-dose-only effect, or another doubt; inactive means no such curve, though single readings can be large; an effect the other way counts as inactive or inconclusive.

How did COc1cc(NC(=O)CCc2c(C)nn(-c3ccc4nncn4n3)c2C)cc(OC)c1OC do in these assays?
HepG2 tox-1: inactive; TGFb inhibitor: inactive

Results for Cc1ccccc1C1(O)c2ccccc2-c2ccccc21 ?
HepG2 tox-1: inactive; TGFb inhibitor: inactive; ATXN viability: inconclusive

Results for O=C(c1ccc(Cl)cc1)c1cc([N+](=O)[O-])ccc1N1CCOCC1 ?
HepG2 tox-1: inactive; RORg inh: inactive; Gal4-VP16 FLuc: inactive; TGFb inhibitor: 11µM; ATXN viability: inactive; ATXN2 expr inh: inactive; TGFb confirm: 7.3µM; HepG2 tox-2: inactive; CCL64 TGFb inh: inconclusive; COP TGFb inh: inactive

Results for CCOC(=O)c1c(Nc2ccc(C)cc2)nnc(-c2ccccc2)c1-c1ccccc1 ?
HepG2 tox-1: inactive; TGFb inhibitor: inconclusive; ATXN viability: inactive; ATXN2 expr inh: inactive

Results for Cc1nc2sc(-c3ccccc3)cc2c(=O)n1-n1cccc1 ?
HepG2 tox-1: inactive; RORg inh: inactive; Gal4-VP16 FLuc: inactive; TGFb inhibitor: inactive; ATXN viability: inactive; ATXN2 expr inh: inactive

How did COc1cc(/C=C2/C(=O)N(C)C(=S)N2C)ccc1OCc1cccc(F)c1 do in these assays?
HepG2 tox-1: inactive; RORg inh: inactive; Gal4-VP16 FLuc: inactive; TGFb inhibitor: inactive; ATXN viability: inactive; ATXN2 expr inh: inactive

How did O=C(c1ccccc1)C(c1ccccc1)c1ccccc1 do in these assays?
HepG2 tox-1: inactive; TGFb inhibitor: inactive; ATXN viability: inactive; ATXN2 expr inh: inactive

How did CCCN(CC(=O)Nc1ccccc1Br)CC(=O)Nc1ccc(F)c(F)c1F do in these assays?
HepG2 tox-1: inactive; RORg inh: inactive; Gal4-VP16 FLuc: inactive; TGFb inhibitor: inconclusive; ATXN viability: inactive; ATXN2 expr inh: inactive

What do the screens show for `CC(C)C[C@H]1CN=C(Nc2ccccc2)N1CCc1cccc(F)c1`?
HepG2 tox-1: inactive; TGFb inhibitor: 7.1µM; ATXN viability: inactive; ATXN2 expr inh: inactive; TGFb confirm: 5.8µM; HepG2 tox-2: inconclusive; CCL64 TGFb inh: 13µM; COP TGFb inh: inactive

What do the screens show for `CCOc1ccccc1Nc1nnc(-c2cc3cc(OC)ccc3oc2=O)s1`?
HepG2 tox-1: inactive; TGFb inhibitor: inactive; ATXN viability: inactive; ATXN2 expr inh: inactive
